An excerpt weighted towards active compounds, which were near 14% of everything screened.
CHX counter: Cycloheximide Counterscreen for Small Molecule Inhibitors of Shiga Toxin. cell reporter, cycloheximide protein synthesis inhibition counterscreen. max response, %. actives 12% (n = 300,000); in the data active means max response mostly above about 13%, no sharp cut-off; inactive means mostly below about 14%; further: read at 38.3 µM for the half of the compounds with a filed dose; 0% is about no effect
NS1 inh: qHTS Assay for Inhibitors of Influenza NS1 Protein Function | Potency, µM (series often up to 46.1 µM), inactives show top-dose activity, positive = more growth | actives 0.4% (n = 270,000) | AID 2326, 2010; calls by dose curve; further: potency means the concentration at half of the fitted maximal effect; actives are rising curves; nearly all actives have a fitted effect of over 50% in size
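A cell-based growth assay was used: compounds that relieve NS1-induced slow growth of budding yeast raise OD600. Assay medium was yeast nitrogen base with ammonium sulphate and -URA supplement, pH 6.0, with 2% galactose.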
FBPA Giardia inh: qHTS Assay for Inhibitors of Fructose-1,6-bisphosphate Aldolase from Giardia Lamblia. actives 0.71% (n = 290,000). Potency, µM (highest dose often 59.6 µM), for the others: at the top dose activity, negative = inhibition, actives largely listed as inhibitors. purified Giardia FBPA. A8B2U2; further: potency means the concentration at half of the fitted maximal effect; on the % scale 0 is the no-effect control and ±100 the full control effect; nearly all actives have a fitted effect of over 55% in size
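Giardia FBPA (40 nM reagent) was preincubated 10 min at RT with compound (up to 57.5 uM final), then substrate plus GAPDH/TPI/NAD/arsenate coupling system with diaphorase/resazurin was added; resorufin fluorescence (525/598 nm) was read after 20 min.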
Shiga toxin inh: A qHTS for Small Molecule Inhibitors of Shiga Toxin; Vero cells, Shiga toxin protein synthesis inhibition reporter; actives 9.2% (n = 290,000); inhibition, % at 38.7 µM; AID 2315, 2010; in the data active means inhibition mostly above about 28%, no sharp cut-off; inactive means mostly below about 43%; further: 0% is about no effect
LmPK inhibitor: qHTS Assay for Inhibitors of Leishmania Mexicana Pyruvate Kinase (LmPK) | Q27686 | purified LmPK, Kinase-Glo ATP luminescence, 1 h | Potency, µM (titrated, usually from 57.5 µM), without a hit: top-dose activity change, negative = inhibition, usual class: inhibitors | actives 0.37% (n = 290,000); further: potency means the concentration at half of the fitted maximal effect; on the % scale 0 is the no-effect control and ±100 the full control effect
Target sequence (Q27686 whole entry, looked up): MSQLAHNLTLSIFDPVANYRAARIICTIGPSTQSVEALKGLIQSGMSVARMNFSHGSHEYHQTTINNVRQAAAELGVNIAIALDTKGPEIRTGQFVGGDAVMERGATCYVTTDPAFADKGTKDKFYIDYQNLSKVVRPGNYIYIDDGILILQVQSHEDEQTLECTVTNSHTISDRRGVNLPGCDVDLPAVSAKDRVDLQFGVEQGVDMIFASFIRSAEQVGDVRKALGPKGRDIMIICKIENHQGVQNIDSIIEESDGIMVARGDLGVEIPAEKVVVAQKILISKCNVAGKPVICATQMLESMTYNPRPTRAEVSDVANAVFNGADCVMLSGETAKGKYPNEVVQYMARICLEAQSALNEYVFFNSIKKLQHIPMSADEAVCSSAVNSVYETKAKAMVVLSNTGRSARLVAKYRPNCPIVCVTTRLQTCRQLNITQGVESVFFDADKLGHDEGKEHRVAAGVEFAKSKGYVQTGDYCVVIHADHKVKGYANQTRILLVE
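In 50 mM imidazole pH 7.2 with 7 mM MgCl2, LmPK (0.1 nM) turned over PEP (0.5 mM) and ADP (0.1 mM) for 1 h at room temperature. Luciferase read-out of ATP.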
Numbers without * were called inactive; ? = inconclusive; . = no result shown; [ ] = dose if it differs, or a comment. Unless noted, the call rests on the fitted dose curve; in most records, active means well fitted curve in the direction sought with a large enough effect; inconclusive means small, poorly fitted or top-dose-only effect, or another doubt; inactive means no such curve, though single readings can be large; an effect the other way counts as inactive or inconclusive.

SMILES | CHX counter | NS1 inh | FBPA Giardia inh | Shiga toxin inh | LmPK inhibitor
CCOC(=O)C1(Cc2cccc(OC)c2)CCCN(C(=O)c2cc(C)on2)C1 (stereo unspecified) | 37.4* | -7.0% | . | 91.8* | -5.9%
O=C(/C=C/c1c(F)cccc1Cl)N1CCc2ccccc2C1 | 14.1* | -48.6% | 3.1% | . | 17.7%
Cc1c(OCC(=O)C(C)(C)C)ccc2c3c(c(=O)oc12)CCCC3 | -1.0 | 9.9% | 12.7% | . | -1.4%
S=C(NCC1CCCO1)Nc1ccc(Cl)cc1 (stereo unspecified) | 15.9* | 28.8% | 4.4% | 56.1 | -1.1%
Cc1cc(NC(=O)c2ccc([N+](=O)[O-])o2)ccc1NC(=O)c1ccco1 | 36.3* | . | 8.7% | 96.8* | 0.2%
O=C(/C=C/c1ccc2c(c1)OCO2)c1cccnc1 | 22.4* | -9.3% | 5.3% | 29.1 | -14.7%
Oc1ccc(-c2nc3ccccn3c2NCc2ccc3c(c2)OCO3)cc1 | 24.5* | -19.4% | -9.6% | 15.1 | -4.6%
CCC(=O)N1CCc2cc(Br)cc(S(=O)(=O)NCc3ccco3)c21 | 35.2* | 6.6% | 10.2% | 105.9* | 5.7%
O=C(Cc1ccc(Br)cc1)N1CCCCCC1 | 46.5* | -6.6% | 2.6% | 60.3* | -5.5%
COc1ccc(NC(=O)c2ccc3[nH]c(C)c(C)c3c2)cc1 | 38.7* | -7.1% | -10.6% | 47.8* | 1.4%
S=C(c1ccc(-c2ccc(Cl)cc2Cl)o1)N1CCCCC1 | 41.9* | -10.0% | 17.5% | 77.7* | 1.3%
CC(C)C[C@H](NC(=O)N1CCCCCC1)C(=O)N[C@H](Cc1cn(C)c2ccccc12)C(=O)N[C@H](Cc1ccccn1)C(=O)O | -5.3 | . | 0.9% | -3.6 | .
Cc1ccccc1-c1ccc2ncnc(NCc3cccnc3)c2c1 | . | . | 2.9% | . | .
NC(=O)c1ccccc1NC(=O)Nc1cccc(Cl)c1 | 20.9* | 4.5% | -5.0% | 44.8* | -21.1%
C/C(=N\NC(=O)CCn1nnc2ccccc21)c1cccs1 | 33.0* | -4.0% | 3.9% | 51.4* | -2.7%
NC(Cc1ccc(O)c(O)c1)C(=O)O (stereo unspecified) | . | . | 15.8µM* | . | .
Cc1cccc(NC(=S)N/N=C/c2ccc([N+](=O)[O-])s2)c1 | 18.9 | -139.4% | -5.6% | 32.4* | 4.2%
Nc1ccc(C(=O)N/N=C/c2c[nH]c3ccccc23)cc1 | 29.2* | -2.3% | 5.6% | 50.8 | 3.3%
OCc1cn(-c2ccccc2)nc1-c1ccc2c(c1)OCCO2 | 45.0* | -58.7% | 2.0% | 101.1* | 3.1%
O=C(NCC(O)CO)c1csc(Nc2cccc3ccccc23)n1 (stereo unspecified) | -2.3 | 7.6% | -2.3% | . | -1.0%
CC(=O)c1cnc2cc(-c3cccc(Br)c3)nn2c1C | 38.6* | . | 2.6% | 91.2* | 8.3%
CCCCOC(=O)c1ccc(Nc2ncnc3nc[nH]c23)cc1 | 14.3 | 12.1% | 1.6% | 17.0 | -0.8%
COC(=O)C1=NN(C(=O)c2ccc(Br)cc2)C(O)(C(C)(C)C)C1 (stereo unspecified) | 6.9 | . | 10.3% | 4.8 | -2.6%
Cc1ccc(C)c(-n2c(-c3ccc(Br)cc3)csc2=NC(=O)c2ccccc2F)c1 | -1.5 | 28.7% | -5.4% | -10.6 | 6.3%
COc1ccc2[nH]c(C(=O)NCCc3ccccc3)cc2c1 | 32.1* | -11.7% | -0.9% | 85.2* | 2.5%
SMILES | CHX counter | NS1 inh | FBPA Giardia inh | Shiga toxin inh | LmPK inhibitor
Nc1ncc2c(n1)-c1cc(Cl)ccc1SC2 | 0.9 | 11.1% | 1.3% | -8.7 | 4.4%
Cc1cc(NC(=O)c2ccc([N+](=O)[O-])cc2Cl)no1 | 42.5* | 2.6% | -5.9% | 69.6* | -5.2%
COCCNC(=S)Nc1cc2oc3ccccc3c2cc1OC | 15.6* | -17.9% | 3.5% | 18.1 | 6.0%
COc1cc(/C=N/N=C2/NC(=O)C(Cc3ccc(F)cc3)S2)ccc1O (stereo unspecified) | 33.6* | . | 4.1% | 84.5* | -5.9%
CC(=O)c1ccc(NC(=O)c2cccc(N3C(=O)c4ccccc4C3=O)c2)cc1 | 3.6 | 5.1% | 0.2% | -10.5 | -0.3%
CCOc1cccc(C(=O)Nc2ccc3[nH]ncc3c2)c1 | 35.7* | 7.3% | -2.1% | 21.8* | -6.5%
Cc1cccc(NC(=O)CCc2c(C)nn(-c3ccc(N4CCOCC4)nn3)c2C)c1 | 23.0* | -14.3% | 11.1% | 40.5* | -1.9%
CCOc1cc(/C=N/OC(C)=O)ccc1OCc1ccccc1 | 11.7* | -4.6% | -0.8% | 18.1 | 2.4%
COCCNC(=O)c1ccc(C(=O)NCCOC)s1 | -2.0 | 11.6% | -1.8% | 0.7 | 1.8%
CCOc1ccc(C(C)C)cc1S(=O)(=O)N1CCN(C(=O)c2ccco2)CC1 | -0.8 | 1.6% | 8.6% | 16.3 | -1.5%
Oc1c(Br)cc(Br)cc1/C=N/NC(=S)N[C@H]1CC2C=CC1C2 (stereo partly specified) | 9.8 | -0.5% | ? | 7.0 | 7.6%
N/C(Cc1ccc([N+](=O)[O-])cc1)=N\OC(=O)c1ccc2ccccc2c1 | 44.6* | -92.2% | 2.3% | 130.9* | 1.5%
CC(=O)Nc1ccc(OS(=O)(=O)c2ccc(C(C)(C)C)cc2)cc1 | 12.0* | 2.6% | 2.7% | 33.9 | 2.3%
CCn1cc(C(=O)N2CCCC(C(=O)c3ccc4ccccc4c3)C2)cn1 (stereo unspecified) | 9.6 | -33.0% | -2.2% | -1.6 | -0.2%
CN(CC(=O)N1CCN(c2ccc(F)cc2)CC1)S(=O)(=O)c1ccc(F)cc1 | 14.1 | -3.7% | -2.9% | 33.3* | 5.6%
COc1ccc(NC(=O)/C(Cl)=C(/Cl)S(=O)Cc2ccccc2)cn1 (stereo unspecified) | 47.7* | -175.4% | -0.7% | 24.0 | 2.4%
CCN(C(=O)c1cc2ccccc2oc1=O)c1cccc(C)c1 | 53.0* | 2.9% | 5.3% | 77.7* | -7.1%
C=CCOc1ccc(C(=O)n2cc(C(=O)OC)c3ccccc32)cc1 | 14.4 | 10.5% | -5.7% | 5.4 | -0.8%
COc1ccc(C2OC3=C(Nc4cc(C)c(C)cc4N3)C2=O)cc1 (stereo unspecified) | 30.0* | -6.4% | 2.0% | 76.6* | -2.1%
N/C(CC/C(N)=N/O)=N\O | . | 1.8% | . | . | .
Cc1cc(C)c(O)c(-c2cc(C(=O)Nc3cccnc3)[nH]n2)c1 | 29.5* | 0.8% | -3.1% | 98.0* | 1.6%
CCOC(=O)c1cc(C)sc1NC(=O)CSc1nccn1C | 49.9* | -19.8% | . | 110.5* | 1.0%
COc1ccc(/C=C(\C#N)C(=O)NCc2cccs2)cc1OC | 1.1 | -1.9% | 5.2% | -3.6 | 0.3%
CCOc1cc(/C=N/NC(N)=O)ccc1OC(=O)c1ccc(C)cc1 | -4.8 | -11.1% | -0.9% | -9.4 | 6.4%
CCc1nnc(NC(=O)CSc2nc(C)c3c(c2C#N)CCCC3)s1 | 64.3* | -9.8% | -1.3% | 56.2* | 1.3%

Compound activity: PubChem BioAssay, National Center for Advancing Translational Sciences (NCATS)
